Consider 39 compounds from the supplement of paper PMC12669032.

The assay has as its system Bacteroides dorei. The experiment in a line: growth AUC relative to DMSO control (median of replicates) (fraction); higher = more growth (less inhibition), active = hit call of the paper. The note with it: 20 µM; 24 h. The gist of the method: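 Gut bacterial monocultures in mGAM were treated with 20 µM compound (1% DMSO) and grown anaerobically at 37 °C in round-bottom 96-well plates from OD600 0.05. OD600 was read hourly for 24 h, with the minimum OD set to 0. Area under the growth curve was normalised to the plate median of solvent-only wells, or to row and column medians on the industrial chemical plate. Each value is the median of three biological replicates, each grown on a separate day.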
For the compound `CN(C)C(=O)Nc1ccc(Cl)c(Cl)c1`, the “growth AUC” value is 0.981 (inactive).
Next, `CCOC(=O)C1CC(=O)C(=C(O)C2CC2)C(=O)C1` (centres undefined): 0.979 (inactive).
`COC(=O)C(C)Oc1ccc(Cl)cc1C` (centres undefined): the “growth AUC” value was 1 (inactive).
As to `FC(F)(F)C(=NOCC1OCCO1)c1ccc(Cl)cc1`, the “growth AUC” value is 0.969 (inactive).
Consider `NC(=S)Nc1cccc2ccccc12`, for which the “growth AUC” value was 0.835 (inactive).
As to `CC(C)c1cc(Oc2ccccc2)cc(C(C)C)c1NC(=S)NC(C)(C)C`, the “growth AUC” value is 0.983 (inactive).
Take `O=[N+](Nc1ccccc1)c1ccccc1`: the “growth AUC” value is 0.997 (inactive).
Take `Cc1[nH]n(C)c(=O)c1C(=O)c1ccc(C(F)(F)F)cc1S(C)(=O)=O`: the “growth AUC” value was 1.02 (inactive).
With `O=C=NC1CCC(CC2CCC(N=C=O)CC2)CC1` (centres undefined), the “growth AUC” value was 0.939 (inactive).
`CCc1cccc(C)c1N(COC(C)C)C(=O)CCl`: the “growth AUC” value was 1.03 (inactive).
In the case of `O=C(Nc1ccc(Cl)cc1C(O)c1ccccc1)c1ccncc1` (centres undefined) it was 1.01 (inactive); in that of `CNC(=O)Nc1nc2ccccc2s1`, 0.959 (inactive); in that of `CC(C)CNC(=O)N1CCNC1=O`, 0.96 (inactive).
Consider `C/C=C/C(=O)Oc1c(C(C)CCCCCC)cc([N+](=O)[O-])cc1[N+](=O)[O-]` (mixture of isomers), for which the “growth AUC” value was 0.0151 (active).
As for `CCOC(=O)NCCOc1ccc(Oc2ccccc2)cc1`, the “growth AUC” value is 0.854 (inactive).
For the compound `NC(=O)Cc1cccc2ccccc12`, the “growth AUC” value was 0.988 (inactive).
On to `NS(=O)(=O)[O-].[NH4+]`, for which the “growth AUC” value was 1.02 (inactive).
`COC(=O)c1ccc(C(=O)OC)cc1`: the “growth AUC” value is 1.01 (inactive).
In the case of `Nc1cc(Cl)nc(C(=O)O)c1Cl` it was 0.971 (inactive); in that of `CCc1cccc(C)c1N(C(=O)C(=O)O)[C@@H](C)C(=O)O`, 0.963 (inactive).
Consider `O=S(=O)(Oc1ccc(Cl)cc1)c1ccccc1`, for which the “growth AUC” value was 0.941 (inactive).
With `Oc1ccc2nc(-c3cscn3)[nH]c2c1`, the “growth AUC” value was 0.997 (inactive).
As for `COC(=O)c1csc(C)c1S(=O)(=O)NC(=O)n1nc(OC)n(C)c1=O`, the “growth AUC” value is 0.967 (inactive).
Turning to `CCCCOCN(C(=O)CS(=O)(=O)[O-])c1c(CC)cccc1CC.[Na+]`, the “growth AUC” value was 1.01 (inactive).
In the case of `O.O.O=[N+]([O-])c1ccc([O-])cc1.[Na+]` it was 0.988 (inactive).
As to `COCC(=O)N(c1c(C)cccc1C(=O)O)C(C)C(=O)O` (centres undefined), the “growth AUC” value is 1.01 (inactive).
As for `O=C(O)COc1ccc(Cl)cc1CO`, the “growth AUC” value is 0.721 (inactive).
Consider `CCOc1ccc2c(c1)C(C)=CC(C)(C)N2`, for which the “growth AUC” value was 1 (inactive).
As to `CC(C)CCCCCOC(=O)C(C)Oc1ccc(Cl)cc1Cl` (centres undefined), the “growth AUC” value was 0.954 (inactive).
Next, `[S]`: 1.07 (inactive); `CCCC(C)(C)C(=O)Nc1ccc(Cl)cc1`: 1.02 (inactive).
As for `CSc1nnc(C(C)(C)C)c(=O)n1/N=C/C(C)C`, the “growth AUC” value is 1.02 (inactive).
For the compound `O=C(O)CCCc1c[nH]c2ccccc12`, the “growth AUC” value is 0.776 (inactive).
Regarding `C=C1C[C@]23C[C@@]1(O)CC[C@H]2[C@@]12C=C[C@H](O)[C@@](C)(C(=O)O1)[C@H]2[C@@H]3C(=O)O`, the “growth AUC” value is 0.921 (inactive).
`Nc1ccc(S(=O)(=O)Nc2nccs2)cc1`: the “growth AUC” value is 0.943 (inactive).
With `CCCCCCCCCC[N+](C)(C)Cc1ccccc1.[Cl-]`, the “growth AUC” value is 0.979 (inactive).
In the case of `CN1CCC[C@H]1c1cccnc1` it was 1.04 (inactive); in that of `O=C1NCCN1`, 1.06 (inactive).
Regarding `O=C(O)COc1cccc(Cl)c1Cl`, the “growth AUC” value was 0.962 (inactive).
